Compounds without any hit were thinned out: in the full panel of roughly 83,000, 20% have a hit.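 The endpoint reported here, percent growth, reads 100 for growth as untreated, 0 for no net growth and -100 for all cells dead.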 Active and inactive are the calls of the source. How the source made its calls: active means growth percent below 10; inactive means the rest.

The experiment deals with HL-60(TB) leukemia. As to the kind of experiment: NCI-60 one-dose screen, 48 h (100 = growth as untreated, 0 = no growth, -100 = all killed). The following applies: 10 µM unless noted.
Take `O=C(O)CSc1ccc(NCc2oc(CO)cc(=O)c2O)cc1`: the growth is 69.3% (inactive).

As to `COc1ccc(OCC(O)CN2CCN(c3ccc(Cl)cc3)CC2)cc1` (stereo unspecified), the growth is 105% (inactive).

As to `CCCCC/C(C)=N\NC(N)=S`, the growth is 96.5% (inactive).

With `CN(c1ncccc1CNc1nc(Nc2ccc3c(c2)CC(=O)N3)ncc1C(F)(F)F)S(C)(=O)=O`, the growth is -40% (active).

Consider `COc1ccc(/C=C2\N=C(c3ccccc3)N(c3cc(OC)c(OC)cc3C(=O)N3N=C(C)CC3=O)C2=O)cc1`, for which the growth was 107% (inactive).

Turning to `Cc1nn(-c2ccccc2)c(Oc2c(Cl)cccc2Cl)c1/C=N/N=c1\sc2ccccc2n1C`, the growth is 43.1% (inactive).

`COc1cc(-c2nn(-c3ccc(NC(=O)c4cc(Cl)cc(Cl)c4)cc3)cc2-c2ccncc2)ccc1Cl`: the growth is 41% (inactive).

Regarding `CCCCNc1cc(C(=O)O)cc(S(N)(=O)=O)c1Oc1ccccc1`, the growth is 107% (inactive).

As for `CCOC(=O)NC(=S)n1oc(=O)c2ccccc21`, the growth is 104% (inactive).

With `CCN(CC)CCOC(=O)Nc1ccccc1Cl`, the growth was 102% (inactive).

For the compound `O=C(/C(=C/c1ccc([N+](=O)[O-])cc1)c1ccccc1)c1ccccc1`, the growth was 16.9% (inactive).

With `CCCCCC#CC1OC23CCCCC2C(C#N)(C(=N)O3)C1(C#N)C#N` (stereo unspecified), the growth was 81% (inactive).

Take `CCC(c1ccc(OC)cc1)C(CC)c1ccc(O)c(CN2CCN(C)CC2)c1` (stereo unspecified): the growth is 55.3% (inactive).

For the compound `O=C(O)CCC/C=C\C[C@H]1C=CC(=O)/C1=C/C[C@@H](O)CCc1cccc(C(F)(F)F)c1`, the growth was -11.7% (active).

`Cc1ccc[n+](CC(=O)c2cccc3ccccc23)c1`: the growth is 96.9% (inactive).

Turning to `C/C(=N\NC(=O)Cn1c(-c2ccc(S(C)(=O)=O)cc2)nc2cc(Cl)ccc21)c1ccc(Cl)cc1`, the growth was 88.2% (inactive).

For the compound `Nc1c(Cl)cccc1[N+](=O)[O-]`, the growth is 112% (inactive).

As to `Cc1ccc(Cl)cc1Nc1nc(C(F)(F)F)ccc1C(=O)N/N=C/c1c(Cl)cccc1Cl`, the growth was 17.3% (inactive).

In the case of `COC(=O)c1ccc2c(C(=Nc3ccc(N(C)C(=O)CN4CCN(C)CC4)cc3)c3ccccc3)c(O)[nH]c2c1`, the growth is 70.8% (inactive).

Take `CCc1c(Cl)nc(N)nc1Nc1ccc(C)c(C)c1`: the growth is 88.1% (inactive).

On to `CCCn1cnc2c(c1=N)C(c1ccc(Cl)cc1)c1sc3c(F)cccc3c1O2` (stereo unspecified), for which the growth was 62.5% (inactive).

With `C=C1C(=O)O[C@H]2[C@H]1CC/C(COC(=O)NCC(C)c1ccc(CC(C)C)cc1)=C\CC[C@@]1(C)O[C@@H]21` (stereo partly specified), the growth was -29.8% (active).

Turning to `O=C1NCC2CCCC1C2` (stereo unspecified), the growth is 98.6% (inactive).

As to `COc1ccc2c(c1)C(CC(=O)NN)CCC2` (stereo unspecified), the growth is 113% (inactive).

As for `COc1ccc(NC(=O)Nc2ccc(-c3ccc(OC)c(OC)c3)nc2C)cc1`, the growth was 85.7% (inactive).

Take `Cc1nc2cccc(NCc3ccc(C(=O)NO)cc3)c2c(=O)n1-c1ccccc1`: the growth is 27.2% (inactive).

These data come from PubChem BioAssay (NCI).
